Screening results from PubChem BioAssay.
The list is not random: actives were taken first. Their share in the collection is about 11%.
HEK cytotox: HEK 293 cell cytotoxicity. Potency, µM (doses to about 115 µM), for the others: at the highest dose activity change, negative = cytotoxicity, usual class: inhibitors. hit rate 6.6% among 94,000. AID 1345083. HEK 293 viability, ATP luminescence (CellTiter-Glo), 48-72 h; note: % is set by controls: 0 for no effect and ±100 for the full control effect; nearly all actives have a fitted effect of over 60% in size
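qHTS cytotoxicity; HEK 293, 250 cells/well; compound pinned; 48 or 72 hr, 37 degree Celsius, 5% CO2, 95% humidity; CellTiter-Glo, 10 min RT; luminescence (ATP).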
NPR1 antag: blocks ANP-stimulated signaling of human Npr1 receptor | P16066 | HEK293 hNpr1 GloSensor cGMP, ANP-stimulated luminescence | Potency, µM (top dose mostly 46.3 µM), for the others: at the highest dose activity change, negative = inhibition, usual class: inhibitors | hit rate 1.6% among 76,000 | AID 1347048; calls by dose curve; note: % is set by controls: 0 for no effect and ±100 for the full control effect; nearly all actives have a fitted effect of over 60% in size
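Compound pre-incubated 30 min at room temperature on GloSensor-loaded HEK293 cells stably carrying hNpr1 and the pGS-40F cGMP biosensor. Stimulation uses hNppA at 0.1 nM final; luminescence is taken at baseline and 20 min post-agonist.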
FLuc inh: inhibitors of firefly (Photinus pyralis) luciferase; P08659; purified P. pyralis luciferase, luminescence, biochemical; AID 1347043; Potency, µM (top dose mostly 115 µM), actives largely listed as inhibitors; hit rate 2.5% among 76,000; note: % is set by controls: 0 for no effect and ±100 for the full control effect; nearly all actives have a fitted effect of over 65% in size
Target sequence (P08659 whole entry, looked up): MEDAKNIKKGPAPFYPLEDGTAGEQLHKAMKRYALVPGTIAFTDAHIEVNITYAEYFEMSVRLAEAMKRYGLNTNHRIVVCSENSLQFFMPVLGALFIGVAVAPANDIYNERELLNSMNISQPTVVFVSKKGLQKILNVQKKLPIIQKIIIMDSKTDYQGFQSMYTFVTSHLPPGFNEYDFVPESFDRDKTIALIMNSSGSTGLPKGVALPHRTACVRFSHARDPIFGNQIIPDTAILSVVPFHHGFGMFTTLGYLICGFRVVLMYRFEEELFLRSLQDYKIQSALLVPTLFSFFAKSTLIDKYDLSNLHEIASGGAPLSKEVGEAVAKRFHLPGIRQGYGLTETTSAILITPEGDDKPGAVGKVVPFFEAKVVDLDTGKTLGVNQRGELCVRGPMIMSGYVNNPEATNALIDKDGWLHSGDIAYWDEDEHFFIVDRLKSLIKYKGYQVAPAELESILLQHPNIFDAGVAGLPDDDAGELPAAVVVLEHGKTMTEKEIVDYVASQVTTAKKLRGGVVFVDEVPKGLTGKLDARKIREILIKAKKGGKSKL
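Inhibitors were tested against purified firefly luciferase in a biochemical, low-substrate format (both substrates at 10uM) and luminescence measured with a CCD imager.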
NIH3T3 tox: kills NIH 3T3 cells | NIH 3T3 viability, CellTiter-Glo ATP luminescence, 48-72 h | Potency, µM (highest dose often 96.7 µM), for the others: top-dose activity change, negative = cytotoxicity, actives largely listed as inhibitors | hit rate 4.3% among 94,000 | AID 1345082; note: % is set by controls: 0 for no effect and ±100 for the full control effect; nearly all actives have a fitted effect of over 55% in size
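Cytotoxicity is measured as loss of cellular ATP: NIH 3T3 cells (400/well) are exposed to compound for 48 or 72 hr at 37 °C, then CellTiter-Glo luminescence is imaged after 10 min at room temperature.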
NPR1 antag cnf: confirmation of human Npr1 natriuretic peptide receptor antagonists. Potency, µM (doses to about 57.6 µM), inactives show at the top dose activity change, negative = inhibition, actives largely listed as inhibitors. shares compounds with NPR1 antag. HEK293 hNpr1 cGMP GloSensor luminescence, ANP-stimulated. hit rate 76% among 1,400; calls by dose curve; note: nearly all actives have a fitted effect of over 70% in size
Npr2 selectivity: selectivity test of Npr1 antagonists against human Npr2 | Potency, µM (highest dose often 57.6 µM), for the others: at the top dose activity change, negative = inhibition, hits mostly inhibitors | hit rate 67% among 1,400 | AID 1347046 | shares compounds with NPR1 antag | HEK293 hNpr2 GloSensor cGMP luminescence, CNP-stimulated; calls by dose curve; note: nearly all actives have a fitted effect of over 70% in size
FLuc inh counter: counter-screen for Npr1 antagonists: firefly luciferase inhibitors | hit rate 0.7% among 1,400 | shares compounds with NPR1 antag | AID 1347047 | Potency, µM (top dose mostly 57.6 µM), for the others: top-dose activity change, negative = inhibition, actives largely listed as inhibitors | purified FLuc enzyme, luminescence, Km substrate; note: 0% is about no effect
GloSensor ctrl: counter-screen for Npr1 antagonists: GloSensor control cell line; shares compounds with NPR1 antag; HEK293 GloSensor cGMP, SNP-stimulated, luminescence; Potency, µM (highest dose often 57.6 µM), inactives show top-dose activity change, negative = inhibition, usual class: inhibitors; hit rate 69% among 1,400; AID 1347051; calls by dose curve; note: % is set by controls: 0 for no effect and ±100 for the full control effect; nearly all actives have a fitted effect of over 70% in size
* = called active by the depositor; i = inactive; u = inconclusive; x = no result shown; [ ] = remark or other dose. Unless noted, calls come from the whole dose curve; as a rule, active = well fitted curve in the direction sought with a large enough effect; inconclusive = small, poorly fitted or top-dose-only effect, or another doubt; inactive = no such curve, though single readings can be large; an effect the other way counts as inactive or inconclusive. Potency is the fitted concentration of half-maximal effect.

SMILES	HEK cytotox	NPR1 antag	FLuc inh	NIH3T3 tox	NPR1 antag cnf	Npr2 selectivity	FLuc inh counter	GloSensor ctrl
O=C(NCCc1cccs1)C1CCN(C(=O)c2ncn3c2COC(c2ccc(F)cc2)C3)CC1 (stereo not drawn)	-2%	-2%	i	i	x	x	x	x
Cc1nn2c(c1-c1ccccc1OCc1ccccc1)N(Cc1ccccc1)CCC2	u	-21%[70.6 µM]	i	u	x	x	x	x
O=C(C[C@@H]1C[C@H]2O[C@H](CNCc3cnccc3Cl)[C@@H](O)[C@H]2O1)N1CCOCC1	i	2%[70.6 µM]	i	-3%[174 µM]	x	x	x	x
C=CCN1C[C@H]2COc3cc(OC)ccc3[C@H]2N(C(=O)Cc2ccccc2)CCC1=O	-17%	x	x	u	x	x	x	x
COc1cccc(CC(=O)N2CC(Oc3ccc(-c4noc(-c5ccncc5)n4)cc3)C2)c1	13µM*	7.9µM*	i	u	3.1µM*	4.3µM*	-21%	3.4µM*
COc1ccc(CC(=O)N2CCC(Cc3nc(-c4ccc(F)cc4)no3)CC2)cc1OC	u	7.1µM*	i	u	3.1µM*	9.7µM*	1%	6.1µM*
Cc1nc(N2CCN(C(=O)c3ccc(C)s3)CC2)cc(C(F)(F)F)n1	-26%	-18%	i	u	x	x	x	x
O=C(c1cnccn1)N1CCc2[nH]nc(C(c3ccccc3)c3ccccc3)c2C1	-12%	-1%	i	-7%	x	x	x	x
O=C(CCC1CCCC1)N1CCC(c2noc(COc3ccc(F)cc3)n2)C1 (stereo not drawn)	45µM*	10µM*	i	u	11µM*	15µM*	-7%	9.7µM*
COc1cccc(CN2CCC(Oc3ccccc3-c3nc(-c4ccncc4)no3)C2)c1 (stereo not drawn)	u	u	i	25µM*	u	u	u	0%
O=C(COc1ccc(F)cc1)N1CCC(Oc2ccc(-c3noc(C4CC4)n3)cc2)C1 (stereo not drawn)	u	11µM*	i	u	u	u	-2%	31µM*
CC(C)c1noc(CC2CCN(C(=O)c3ccc(F)cc3)CC2)n1	u	u	i	-34%	u	u	-1%	u
COc1ccc2nc(C[C@@H]3C[C@@H](C(C)C)[C@H](CNC(=O)COCC(=O)O)C=C3C)[nH]c2c1	i	-5%[70.6 µM]	i	-13%[174 µM]	x	x	x	x
CN1CCC(O)(Cc2nc3c([nH]2)CC(C)(C)CNC3=O)CC1	i	10%	i	-1%	x	x	x	x
COc1ccc(NC(=O)c2cccc3c2CCN3C(=O)c2ccc(F)cc2)c(OC)c1	32µM*	18µM*	i	u	24µM*	24µM*	-12%	22µM*
O=C(Nc1ccc(Oc2ccccc2)cc1)c1cc2n(n1)CC(c1ccc(Cl)cc1)OC2 (stereo not drawn)	u	3.5µM*	i	-28%	3.9µM*	4.8µM*	2%	3.9µM*
COC(=O)CNC(=O)CNC(=O)c1cccc(-c2ccsc2)c1	-19%[172 µM]	x	x	-23%[138 µM]	x	x	x	x
CCc1noc(CC2CCOC3(CCN(S(=O)(=O)c4ccc(F)c(F)c4)CC3)C2)n1 (stereo not drawn)	79µM*	10µM*	i	u	22µM*	u	-1%	u
COCCCn1c(=O)c(C(=O)N2CCN(C(=O)Cc3ccc(OC)cc3)CC2)nc2cccnc21	i	x	x	i	x	x	x	x
COc1cccc(N2CCN(C(=O)c3cc4n(n3)CC(c3ccc(Cl)cc3)OC4)CC2)c1 (stereo not drawn)	u	16µM*	i	u	27µM*	u	-4%	u
Cc1cccc(-c2nc3cc(C(=O)NCCN4CCOCC4)ccc3o2)n1	-6%[172 µM]	x	x	-18%[138 µM]	x	x	x	x
COc1cccc(CC(=O)N2CCN(C(=O)c3nnn4c3COC(c3ccc(Cl)cc3)C4)CC2)c1 (stereo not drawn)	-33%	11µM*	i	-41%	24µM*	24µM*	3%	22µM*
O=C(CCC1CCN(Cc2cccc3c2OCO3)CC1)NCc1cccc(C(F)(F)F)c1	u	-5%	i	u	x	x	x	x
CCCCCNC(=O)c1cc(-c2ccccc2OC)nc2c1cnn2C	-30%	x	x	u	x	x	x	x
CCNC(=O)[C@@H]1CCCN1[C@@H](C(=O)NC)c1ccc(OC)cc1	-3%[172 µM]	0%[70.6 µM]	i	-1%[138 µM]	x	x	x	x
SMILES	HEK cytotox	NPR1 antag	FLuc inh	NIH3T3 tox	NPR1 antag cnf	Npr2 selectivity	FLuc inh counter	GloSensor ctrl
COCC1CN(C2CCC2)CC12CCN(C(=O)NCCc1ccccc1)CC2 (stereo not drawn)	u	-23%	i	u	-13%	-15%	4%	-11%
CCN1c2cc(C(=O)NCc3ccc(F)cc3)ccc2C(=O)N2CCCCC21 (stereo not drawn)	u	-12%	i	u	x	x	x	x
CC(C)(C)c1noc(-c2nnn3c2COC(c2ccc(F)cc2)C3)n1 (stereo not drawn)	u	u	i	-17%	u	u	3%	-24%
CCOc1ccc(C(=O)N2CCC(Cc3nc(-c4cccc(OC)c4)no3)CC2)cc1	u	7.1µM*	i	u	9.7µM*	12µM*	-1%	9.7µM*
CCC1Oc2ccc(NC(=O)c3ccccc3OC)cc2CN(Cc2ccc(OC)cc2)C1=O (stereo not drawn)	u	-2%	i	u	x	x	x	x
Cc1nn2c(c1-c1ccccc1Oc1ccccc1)N(Cc1ccccc1O)CCC2	10µM*	7.9µM*	i	11µM*	3.1µM*	13µM*	-2%[86.2 µM]	2.2µM*
CC1CCCN(C(=O)c2cc3c(s2)CCN(C(=O)c2ccc(Cl)cc2)C3)C1 (stereo not drawn)	45µM*	-25%	i	u	27µM*	27µM*	1%	24µM*
COc1ccc(C(=O)N[C@H]2CO[C@H]3[C@@H]2OC[C@@H]3n2cc(-c3ccccc3)nn2)cc1	u	-29%[70.6 µM]	i	u	x	x	x	x
CCN(Cc1noc(C2CCC2)n1)C(=O)C(C)Oc1ccc2ccccc2c1 (stereo not drawn)	35µM*	11µM*	i	-27%	19µM*	22µM*	-1%	14µM*
COC(=O)c1ccc2nc(CO[C@H]3CN(Cc4ccc(Cl)cc4)C[C@H]3F)[nH]c2c1	u	32µM*	i	89µM*	40µM*	35µM*	-11%[86.2 µM]	35µM*
COc1ccc(OCC2(C)COc3ccc(C(=O)N(C)c4ccccc4)cc3N2)cc1 (stereo not drawn)	u	u	i	u	x	x	x	x
CCn1c2c(c(=O)n1Cc1ccccc1)CCN(C(=O)c1ccc(Oc3ccccc3)cc1)C2	u	11µM*	i	u	24µM*	22µM*	0%	19µM*
COc1ccc(CCC(=O)N2[C@@H]3CC[C@H]2CC(NC(=O)c2ccc(F)cc2)C3)cc1 (stereo partly drawn)	-14%	3%	i	u	x	x	x	x
